According to PubChem BioAssay AID1159604 (The Scripps Research Institute Molecular Screening Center, 2016):
The other results are listed elsewhere or left out. Active and inactive are the calls of the source.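 The calls were made as follows: active = IC50 of 10 µM or lower in the counterscreen; inactive = IC50 above 10 µM.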

experiment: AlphaScreen signal interference by compounds, dose response, artefact control for ASK1 inhibitor project, biochemical, TruHits beads (AID 1159604); details: signal interference counterscreen;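 also: loss of AlphaScreen light from TruHits beads alone with no ASK1 enzyme present; potency of signal reduction so a low IC50 flags an assay artifact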

Row | Structure (SMILES) | IC50
1 | FC(F)(F)c1cccc(CNc2nc(Nc3ccc(N4CCOCC4)cc3)nc3c2ncn3-c2ccsc2)c1 | > 20.1 µM (inactive)
2 | Cc1cc(Nc2ccc3c(c2)OCO3)nc(Nc2cccc(N(C)C)c2)n1 | 4.88 µM (active)
3 | FC(F)(F)c1cccc(CNc2nc(N3CCN(Cc4ccc5c(c4)OCO5)CC3)nc3c2ncn3-c2ccccc2)c1 | > 20.1 µM (inactive)
4 | Fc1cnc(Nc2ccc(N3CCNCC3)cc2)cc1-n1cnc(Nc2ccccc2)n1 | > 19.2 µM (inactive)
5 | c1ccc(-c2ncn[nH]2)c(Nc2ccnc(Nc3ccc(N4CCOCC4)cc3)c2)c1 | > 19.2 µM (inactive)
6 | COc1ccc(CCNc2cc(C)nc(Nc3cccc(N(C)C)c3)n2)cc1 | 4.77 µM (active)
7 | Nc1nc(Nc2ccc(N3CCOCC3)cc2)cc(-c2ccc3[nH]ccc3c2)n1 | 11.9 µM (inactive)
8 | COc1cc2nc(Nc3cccc(N(C)C)c3)nc(Nc3cc(OC)c(OC)c(OC)c3)c2cc1OC | 8.29 µM (active)
9 | COc1cc(Nc2nc(N3CCc4ccccc4C3)nc3c2ncn3-c2ccccc2)cc(OC)c1OC | > 20.1 µM (inactive)
10 | FC(F)(F)c1cccc(CNc2nc(N3CCN(c4ccccn4)CC3)nc3c2ncn3-c2ccsc2)c1 | > 20 µM (inactive)
11 | CN1CCN(c2nc(C3COc4ccccc4O3)nc3ccc(-c4cn[nH]c4)cc23)CC1 (configuration not stated) | > 19.2 µM (inactive)
12 | Cc1ccccc1-c1cscc1Nc1cnn(-c2cccc(C(=O)Nc3ccc(N4CCOCC4)cc3)c2)c1 | > 19.2 µM (inactive)
